# Reference: PubChem BioAssay (NCATS)
# Activity calls are given as the source filed them. The call rests on the fitted dose curve; in most records, active means well fitted curve in the direction sought with a large enough effect; inconclusive means small, poorly fitted or top-dose-only effect, or effect the other way, or another doubt; inactive means no such curve, though single readings can be large or run the other way.
# Experiment: Inducers of the Endoplasmic Reticulum Stress Response (ERSR) in human glioma: Validation (AID 504836); further: 0% is about no effect
# Details: human glioma cells, ER stress response reporter; series mostly up to 38.3 µM; activation: at the top concentration
# Source text: Primary protein unfolding takes place for many diseases, including diabetes and hypoxia, , and triggers a reaction in the cells called ER stress response (ERSR). ). ERSR is designed as a repair mechanism, but ultimately leads to cell death via apoptosis if conditions triggering protein unfolding persist (1). The molecular clue to ERSR activation is the enhancement of the expression of key molecular chaperones, including the glucose regulated protein (GRP) 78. GRP78 is the main sensor for protein folding and the main actuator of the ERSR.
# In a collaboration between the Southern Research Institute and the NIH Chemical Genomics Center, a cell based screen was developed that reliably uses GRP78 as a sensor to identify small molecules as inducers of ERSR. In resting conditions, GRP78 binds proteins and acts as a natural repressor. Once unfolded proteins are present in the ER, GRP78 releases some of the repressors and binds to the unfolded proteins. The release of the repressors executes the ERSR program. Using a human glioma cell line in a miniaturized, luminescent format, a high-throughput screen was developed to identify actuators of the ERSR.
# (1) Soboloff, J. and S. A. Berger (2002). "Sustained ER Ca2+ depletion suppresses protein synthesis and induces activation-enhanced cell death in mast cells." J Biol Chem 277(16): 13812-20.
# NIH Chemical Genomics Center [NCGC]
# NIH Molecular Libraries Probe Centers Network [MLPCN]
# Assay Submitter (PI): Maurizio Grimaldi, Southern Research Institute
# Stable transfected human glioma cell line, U87-MG, are dispensed at density 1000 cells/well into Greiner white solid bottom 1536-well assay plates. Compounds are transferred via Kalypsys pin tool equipped with 1536-pin array (10nl slotted pins, V&P Scientific, San Diego, CA). The assay plates will be incubated for 16 hours and developed by adding appropriate quantities of the Promega Bright Glo reagent. The plates will be incubated at room temperature for 10 minutes prior to being transferred into a ViewLux high-throughput CCD imager (PerkinElmer), wherein end-point measurements of luminescence are acquired.
row,SMILES,activation
1,c1ccc2c(N3CCNCC3)cccc2c1,10.2% (inactive)
2,c1ccc2cc(CC3=NCCN3)ccc2c1,1.69% (inactive)
3,C[N+]1(C)C2CCC1CC(OC(=O)c1c[nH]c3ccccc13)C2 (stereo not given),-5.26% (inactive)
4,CN(C(=O)Cc1ccc(Cl)c(Cl)c1)C(CN1CCCC1)c1cccc(OCC(=O)O)c1 (stereo not given),-4.2% (inactive)
5,O=[N+]([O-])/C=C/c1ccc2c(c1)OCO2,-11.6% (inactive)
6,C#CCN[C@H](C)Cc1ccccc1,-3.44% (inactive)
7,CC1OC1P(=O)(O)O (stereo not given),-0.947% (inactive)
8,N[C@@H](Cn1oc(=O)[nH]c1=O)C(=O)O,-3.6% (inactive)
9,Cc1[nH]c2ccc(O)cc2c1CCN,-2.87% (inactive)
10,CCN(CC)c1ncnc2c1ncn2[C@@H]1O[C@H](COP(=O)(O)OP(=O)(O)C(Br)(Br)P(=O)(O)O)[C@@H](O)[C@H]1O,-2.07% (inactive)
11,NC(=O)COc1c(F)cc(SCCNS(=O)(=O)c2ccccc2)cc1F,-3.08% (inactive)
12,N[C@@H](Cn1ccc(=O)[nH]c1=O)C(=O)O,-2.1% (inactive)
13,NC(=O)CI,1.43% (inactive)
14,NCC(O)c1cc(O)c(O)cc1F (stereo not given),-2.15% (inactive)
15,CCCN(CCC)[C@@H]1CCc2cccc(O)c2C1,-3.13% (inactive)
16,N[C@@]1(C(=O)O)CC[C@@H](C(=O)O)C1,-2.03% (inactive)
17,Cc1sc2ccccc2c1CC1=NCCN1,-4.37% (inactive)
18,NC(Cc1cc(O)c(O)cc1O)C(=O)O (stereo not given),-5.14% (inactive)
19,CC(C)(O)[C@@H]1C2OC(=O)[C@@H]1[C@]1(O)C[C@H]3O[C@]34C(=O)O[C@H]2[C@]14C (tested in a mixture with another compound),-1.82% (inactive)
20,COC(=O)N1CCN(C(=O)Cc2ccc(Cl)c(Cl)c2)C(CN2CCCC2)C1 (stereo not given),-0.375% (inactive)

row,SMILES,activation
1,C[C@H](N)Cc1cccc(C(F)(F)F)c1,-2.62% (inactive)
2,CC(Cc1ccc(OCC(=O)O)cc1)NCC(O)c1cccc(Cl)c1 (stereo not given),-2.71% (inactive)
3,CCCN1CC[C@@H]2c3cc(O)ccc3CC[C@@H]21,-1.45% (inactive)
4,CCCN1CCc2cc(O)cc3c2[C@H]1Cc1ccc(O)c(O)c1-3,-2.16% (inactive)
5,NNC(=O)c1ccc(O)cc1,5.35% (inactive)
6,CO[C@H]1CC=C2CCN3CCC4=C(CC(=O)OC4)[C@]23C1,-2.92% (inactive)
7,NC(C(=O)O)c1cc(=O)[nH]o1 (stereo not given),0.107% (inactive)
8,c1ccc2c(c1)[I+]c1ccccc1-2,-6.5% (inactive)
9,CC(C)(C)c1cc(C=C(C#N)C#N)cc(C(C)(C)C)c1O,-8.07% (inactive)
10,COc1cc(CC(C)N)c(OC)cc1I (stereo not given),-3.92% (inactive)
11,O=S1(=O)N(CCN2CC=C(c3c[nH]c4cc(F)ccc34)CC2)c2cccc3c2N1CCC3,-0.996% (inactive)
12,C[N+]1(C)CCc2cc3c(cc2[C@H]1[C@@H]1OC(=O)c2c1ccc1c2OCO1)OCO3,-1.35% (inactive)
13,CC1(C(=O)O)C2CCC(O2)C1(C)C(=O)O (stereo not given),-8.64% (inactive)
14,NC(N)=Nc1ccc2[nH]c3c(c2c1)C[C@@]1(O)[C@H]2Cc4ccc(O)c5c4[C@@]1(CCN2CC1CC1)[C@H]3O5,-0.366% (inactive)
15,CCCC[N+]1(C)C2CC(OC(=O)[C@H](CO)c3ccccc3)CC1C1OC12 (stereo not given in full),-3.61% (inactive)
16,C[N+](C)(C)CCOC(=O)CBr,-1.95% (inactive)
17,CC12NC(Cc3ccccc31)c1ccccc12 (stereo not given),-1.3% (inactive)
18,CCCCCCCCCCCCCC(=O)O[C@@H]1[C@@H](C)[C@@]2(O)[C@@H](C=C(CO)C[C@@]3(O)C(=O)C(C)=C[C@@H]23)C2C(C)(C)[C@@]21OC(C)=O (stereo not given in full),0.998% (inactive)
19,Clc1ccc(N2CC3CCC(C2)N3)nn1,-0.909% (inactive)
20,O=[N+]([O-])c1ccc2nc(N3CCNCC3)ccc2c1,0.752% (inactive)
